Compound activity: PubChem BioAssay, National Center for Advancing Translational Sciences (NCATS)
Hits are enriched below; roughly 10% of the tested compounds scored in any of these assays.
MCF10A rereplic – induces DNA re-replication in MCF 10a normal breast cells; MCF 10A DNA re-replication, Hoechst nuclear intensity, 48 h; Potency, µM (titrated, usually from 46.1 µM), inactives show top-dose activity, positive = re-replication, usual class: activators; 2.9% of 350,000 active; AID 624296; also: % of control where 0% means no effect; nearly all actives have a fitted effect of over 50% in size
RORgamma inh – ROR gamma (mouse) transcription inhibition | Potency, µM (titrated, usually from 53.6 µM), for inactives: at the highest dose activity change, negative = inhibition, actives largely listed as inhibitors | AID 2551 | 5.4% of 310,000 active | P51450 | Drosophila S2 Gal4-RORgamma UAS-luciferase reporter, 20 h; also: % is scaled to controls: 0 for no effect and ±100 for the full control effect; nearly all actives have a fitted effect of over 60% in size
Target sequence (P51450 whole entry, looked up, the tested form may be a part): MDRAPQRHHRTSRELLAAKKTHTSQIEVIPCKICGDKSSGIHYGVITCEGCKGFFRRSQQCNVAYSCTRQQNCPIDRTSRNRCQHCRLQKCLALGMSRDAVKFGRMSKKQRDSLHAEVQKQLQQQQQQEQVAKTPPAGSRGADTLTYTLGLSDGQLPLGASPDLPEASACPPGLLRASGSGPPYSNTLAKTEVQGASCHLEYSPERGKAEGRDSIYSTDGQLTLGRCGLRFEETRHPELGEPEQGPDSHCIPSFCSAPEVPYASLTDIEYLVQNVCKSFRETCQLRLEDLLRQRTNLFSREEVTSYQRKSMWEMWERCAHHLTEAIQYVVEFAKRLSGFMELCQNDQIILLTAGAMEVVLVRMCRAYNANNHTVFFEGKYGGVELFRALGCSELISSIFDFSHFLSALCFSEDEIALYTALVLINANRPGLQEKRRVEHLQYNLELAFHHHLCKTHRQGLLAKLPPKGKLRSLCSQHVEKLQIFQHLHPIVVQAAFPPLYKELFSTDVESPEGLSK
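In this cell-based reporter format, copper sulfate (700 uM final) drives Gal4–ROR gamma fusion expression from a metallothionein promoter in Drosophila Schneider cells; compounds preincubated 1 hr, reporter read after 20 hr at ambient temperature.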
Gal4-VP16 FLuc – counter-screen for ROR gamma inhibitors: Gal4-VP16 reporter | Drosophila S2 Gal4-VP16 UAS-luciferase, luminescence, 20 h | Potency, µM (doses to about 53.6 µM), for the others: top-dose activity, negative = inhibition, most hits filed as inhibitors | 3.5% of 310,000 active | AID 2546;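 also: Gal4-VP16 expression switched on by copper sulfate through the metallothionein promoter; % is scaled to controls: 0 for no effect and ±100 for the full control effect; nearly all actives have a fitted effect of over 50% in size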
ELG1 DNA repair – ELG1-dependent DNA repair inhibition; HEK293T ELG1-luciferase reporter, luminescence, 16 h; DNA damage induced by 5-fluorouridine; Potency, µM (titrated, usually from 46.1 µM), for the others: at the top dose activity change, negative = inhibition, most hits filed as inhibitors; 2.3% of 330,000 active; AID 504467; also: % is scaled to controls: 0 for no effect and ±100 for the full control effect; nearly all actives have a fitted effect of over 55% in size
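In this reporter screen, reduction of luminescence relative to DMSO vehicle indicated activity. Compounds and 5-fluorouridine were added together to 2,000 cells per well, incubated for 16 hr at 37 °C, then developed with ONE-Glo.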
SW480 rerep – DNA re-replication induction in SW480 cells; SW480 DNA re-replication, Hoechst DNA content imaging, 48 h; 1.8% of 340,000 active; Potency, µM (highest dose often 46.1 µM), for the others: at the top dose re-replication activation, most hits filed as activators; also: % of control where 0% means no effect; nearly all actives have a fitted effect of over 55% in size
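Image-based read-out: total Hoechst fluorescence of nuclei (405 nm excitation, 500-530 nm emission), with hits raising the fraction of high-intensity nuclei. SW480 colon cells incubated 48 hr with compounds at 37 C.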
An asterisk follows results filed as active; u = inconclusive; x = not tested or not shown; [ ] = dose if it differs, or a comment. Calls follow the shape of the dose curve; as a rule, active = well fitted curve in the direction sought with a large enough effect; inconclusive = small, poorly fitted or top-dose-only effect, or another doubt; inactive = no such curve, though single readings can be large; an effect the other way counts as inactive or inconclusive. Potency is read from the fitted curve at half-maximal effect.

SMILES	MCF10A rereplic	RORgamma inh	Gal4-VP16 FLuc	ELG1 DNA repair	SW480 rerep
CC(=O)c1ccc(NC(=S)NC(=O)/C=C/c2ccccc2)cc1	-6%	-24%	-14%	u	0%
CCOc1ccc(S(=O)(=O)N(C)c2ccc(OCC(=O)Nc3nc4ccccc4s3)cc2)cc1	u	u	-4%	u	2%
CCc1nnc(NC(=O)CCC(=O)NCc2ccc(C)cc2)s1	3%	-4%	-15%	u	-28%
CC[N+](C)(C)CC/C=C1/c2ccccc2Sc2ccc(Cl)cc21	-22%	9%	-2%	-20%	-9%
CCN1CCN(c2ccc(S(=O)(=O)N3CCOCC3)cc2NC(=O)c2sccc2C)CC1	0%	x	x	2%	2%
O=C(NCc1ccccc1Cl)C1CCCN(c2nc3ccsc3c(=O)s2)C1 (stereo unspecified)	x	-5%	3%	22%	x
CCOc1ccc(-c2nnc(-c3ccncc3)o2)cc1	1%	13µM*	u	u	-2%
C=C[C@@H]1c2ccccc2N(S(=O)(=O)c2ccc(C)cc2)[C@H](c2ccc(C(=O)OC)cc2)C1(C#N)C#N	8%	x	x	10%	20%[9.22 µM]
CN1CCCC(OC(=O)c2cccc(Cl)c2)C1 (stereo unspecified)	0%	0%	0%	-5%	-2%
COC(=O)N/N=C/c1cn(CCOc2ccc(OC)cc2)c2ccccc12	2%	35%	6%	-24%	-8%
COc1ccc(N2C(=O)CC(Sc3n[nH]c(-c4ccccc4)n3)C2=O)cc1 (stereo unspecified)	27%	11µM*	-83%	29%	4%
COCCCNC(=O)COC(=O)c1ccc(-c2nc3ccccc3s2)s1	2%	2.8µM*	0.28µM*	u	1%
Cc1nc2ccc(-c3nc4ccccc4o3)cc2[nH]1	6%	u	u	u	-11%
CC(=O)c1cccc(NC(=O)c2cc(-c3ccco3)on2)c1	7%	-25%	-1%	2%	-13%
O=C(COc1ccccc1)Nc1nnc(-c2ccc(Cl)cc2)o1	2%	7.1µM*	5.6µM*	2%	-3%
Cc1cc(C(=O)OCC(=O)NCc2ccccc2Cl)c(C)o1	-32%	30%	-7%	2%	-1%
COc1cc(OC)cc(-c2cc3nc(C)c(CCC(=O)NCc4ccccc4)c(C)n3n2)c1	-5%	u	u	21µM*	u
Cc1cccc(C(=O)NCC(=O)OC(C)C(=O)Nc2ccc(Cl)cn2)c1 (stereo unspecified)	3%	x	x	-3%	u
CCCCCCn1cnc2c(c1=O)c1nc3ccccc3nc1n2/N=C/c1ccco1	-9%	u	-7%	15µM*	-4%
CCOc1ccc2nc(SCC(=O)NC3CCCCC3)[nH]c2c1	11%	14%	1%	-3%	-2%
CCCCN(C(=O)c1ccccc1F)c1c(N)n(CCC)c(=O)[nH]c1=O	-1%	-1%	-18%	2%	-10%
CN(C(=O)CN(C)S(=O)(=O)c1ccc(F)cc1)c1c(N)n(Cc2ccccc2)c(=O)[nH]c1=O	0%	x	x	13%	-1%
COc1ccc(C2=NS(=O)(=O)N(C)C(C(=O)Nc3ccc(C(C)=O)cc3)=C2)cc1OC	16%	14%	16µM*	-25%	-15%
O=c1[nH]c(-c2ccccn2)nc(C(F)(F)F)c1Br	18µM*	2.2µM*	5µM*	9%	10µM*
Cn1nc(C(F)(F)F)cc1C(=O)Nc1ccc(-c2ccno2)cc1	1%	-2%	-9%	13µM*	-8%
SMILES	MCF10A rereplic	RORgamma inh	Gal4-VP16 FLuc	ELG1 DNA repair	SW480 rerep
Cc1cccc(Nc2nc(-c3ccccn3)cs2)n1	21%	1.6µM*	2.5µM*	u	u
Cn1cc(C=C2C(=O)Nc3cccnc32)c2ccccc21	x	4%	3%	x	x
Cc1ccc(C(=O)NC(=S)N2CCN(C)CC2)cc1	-8%	0%	7.1µM*	u	-8%
COc1ccccc1C(=O)Nc1nc2ccc(S(C)(=O)=O)cc2s1	u	39%	0%	6%	-3%
O=C(Nc1ccncc1)c1cccc2ccccc12	-4%	11%	-5%	u	18µM*
CCc1[nH]nc2c1C(c1ccsc1)C(C#N)=C(N)O2 (stereo unspecified)	7%	-12%	-10%	-1%	-6%
Cc1ccsc1/C=N/Nc1ccc(C(=O)O)cc1	5%	1.1µM*	0.22µM*	u	14%
N#CCCN(C(=O)COc1ccc(Br)cc1F)c1ccc(F)cc1	-4%	20%	-4%	1%	-60%
COc1ccc(-c2[nH]ncc2Oc2ccccc2OC)c(O)c1	20%	11µM*	u	-21%	2%
COc1ccc(CN2CCN(Cc3cc(=O)oc4cc(C)ccc34)CC2)c(OC)c1OC	6.5µM*	-1%	-8%	u	10%
COc1cccc(-c2csc(N3CCN(CC(=O)NNC(=O)c4ccc(Br)cc4)CC3)n2)c1	-4%	7%	-7%[0.365 µM]	u	15µM*
O=c1[nH][nH]c2cc(=O)n(-c3cccc(C(F)(F)F)c3)nc12	-2%	-2%	-3%	5%	8%
CC(=O)c1cccc(NC(=O)N2CCCC2C(=O)Nc2ccc3c(c2)OCCO3)c1 (stereo unspecified)	-1%	31%	30%	u	2%
O=C(CN(c1cccc(C(F)(F)F)c1)S(=O)(=O)c1ccc(Cl)c([N+](=O)[O-])c1)NCc1ccc(F)cc1	2.9µM*	-31%	u	u	u
Cc1cc(-c2nc3cccnc3s2)ccc1NS(=O)(=O)c1ccc2c(c1)OCCO2	5.2µM*	33%	5%	u	u
CCCNC(=O)NC(=O)CSc1nc2ccccc2c(=O)n1Cc1ccncc1	16%	9%	3%	-16%	3%
COc1ccc(C2CC(C(F)(F)F)n3nc(C(=O)NCc4c(C)nn(C)c4C)c(Cl)c3N2)cc1 (stereo unspecified)	0%	-3%	22µM*	u	-4%
O=C(c1ccccn1)c1conc1C(=O)c1ccc(Br)cc1	u	13µM*	u	-8%	u
O=C(C[C@@H]1C/C=C\CC[C@H](Cc2ccc(F)cc2)C(=O)OC[C@@H]2CCCN2C1=O)N[C@H](CO)Cc1ccccc1	u	x	x	21µM*	u
CN(C)CCC=C1c2ccccc2C=Cc2ccccc21	1%	-14%[10 µM]	2%	-4%	u
N/C(=N\N=Cc1ccc2c(c1)OCO2)NN=Cc1ccc2c(c1)OCO2	23µM*	x	x	x	u
COc1ccccc1N1CCN(CCCN2C(=O)C3CCCN3C2=O)CC1 (stereo unspecified)	13%	x	x	x	-14%
